Reference: PubChem BioAssay AID686934 (National Center for Advancing Translational Sciences (NCATS), 2013)
Results filed as inconclusive are left out. Unmarked numbers belong to inactive results. Calls follow the shape of the dose curve; as a rule, active = well fitted curve in the direction sought with a large enough effect; inconclusive = small, poorly fitted or top-dose-only effect, or another doubt; inactive = no such curve, though single readings can be large or run the other way.

test: qHTS screen for small molecules that inhibit ELG1-dependent DNA repair: SAR in Cell-Based Luciferin Counter Assay; conditions: cell-based luciferase counter-screen, luminescence; series mostly up to 45.7 µM; activity change, negative = inhibition: at the top concentration
Description: Cancer cells divide rapidly compared to normal cells in the body. During cell division, cancer cells need to duplicate their genome by DNA replication. The failure of genome duplication leads to cancer cells' death. Therefore, inhibitors of DNA replication could specifically kill cancer cells. Based on this concept, many chemotherapeutic agents were developed and have been used to treat cancer patients. However, there are a limited number of agents available in the clinical setting, and some of those that do exist have low efficacy and severe side effects. Therefore, if we can find the compounds that effectively block DNA replication either by directly damaging DNA or by inhibiting other cellular mechanisms, the options for cancer treatment will be broadened. With this in mind, we developed a quantitative high-throughput ELG1-luciferase reporter gene assay. Small molecules that specifically block ELG1 function in response to DNA damage can be identified by monitoring the suppression of luciferase activity. Since ELG1 defines a pathway for repairing DNA damage, agents blocking ELG1 function can be used to sensitize cancer cells to chemotherapeutic agents whose mechanism of action involves the induction of DNA damage. This assays is a counterscreen, that is more specifically, a cell-based luciferase assay following treatment with putative ELG1 antagonists to eliminate luciferase enhancers/inhibitors NIH Molecular Libraries Probe Production Network [MLPCN] NIH Chemical Genomics Center [NCGC] MLPCN Grant: R03 MH092164 Assay Provider: Kyungjae Myung, NHGRI, NIH
3 uL of substrate reagent will be pipetted into each well in 1536-well white, solid-bottom plates using a FRD dispenser, followed by addition of 23 nL of DMSO or compounds by pintool. After compound addition, 1 µL of luciferase will be added into the wells. The plates will be read in a ViewLux CCD-based plate reader.

SMILES | activity change, negative = inhibition [%]
CCCCCC1C(=O)O[C@H](C)[C@@H](NC(=O)c2cccc(NC=O)c2O)C(=O)OC(C)C1OC(=O)CC(C)C (stereo partly specified) | 4.59
CCCSc1ccc2nc(NC(=O)OC)[nH]c2c1 | 64.3
CC(=O)OCC1=C[C@H]2[C@@H]3C(C)(C)[C@]3(OC(=O)Cc3ccccc3)C[C@@H](C)[C@]2(O)[C@@H]2C=C(C)C(=O)[C@@]2(O)C1 | 51.3
CCCC(=O)O[C@@H]1[C@@H](C)[C@@]2(O)[C@@H](C=C(CO)C[C@]3(O)C(=O)C(C)=C[C@@H]23)[C@@H]2C(C)(C)[C@]12OC(=O)CCC | 64.7
CN[C@@H]1C[C@@]2(C)O[C@@H]([C@@H]1OC)n1c3ccccc3c3c4c(c5c6ccccc6n2c5c31)C(=O)NC4 | -73.1
O=C(CCl)c1ccc(O)c(O)c1 | -10.9
